Experimental data from PubChem BioAssay (NCATS).
Values joined by “and” are separate entries in the source; they are usually repeats but may differ in a detail not shown here. Identical values can stand only once. Records with an inconclusive call do not appear. Unmarked numbers belong to inactive results. Active and inactive are the calls of the source. Calls follow the shape of the dose curve; as a rule, active = well fitted activation curve with a large enough effect; inconclusive = small, poorly fitted or top-dose-only effect; inactive = no such curve, though single readings can be large or run the other way. Square brackets hold non-standard residues; d marks the D form. Peptide text beside a SMILES is read from it. ξ: configuration not given here. ξPhe(βξ-Me) = CC(c1ccccc1)C(N)C(=O)O; GABA = NCCCC(=O)O

biological target: Cellular tumor antigen p53 (Homo sapiens) (UniProt P04637); assay: Primary qHTS for small molecule compounds that upregulate eGFP-tagged delta133p53alpha (in N-terminal) cells. (AID 2060322); conditions: NCI-H358 eGFP-delta133p53alpha fluorescence, 24 h; activation: active compounds read high; also: nearly all actives have a fitted effect of over 75% in size;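 as to activation: cells pre-induced with doxycycline then dosed without doxycycline; series mostly up to about 56 µM; 0% = DMSO vehicle and 100% = reference activator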
Sequence (P04637 whole entry, looked up): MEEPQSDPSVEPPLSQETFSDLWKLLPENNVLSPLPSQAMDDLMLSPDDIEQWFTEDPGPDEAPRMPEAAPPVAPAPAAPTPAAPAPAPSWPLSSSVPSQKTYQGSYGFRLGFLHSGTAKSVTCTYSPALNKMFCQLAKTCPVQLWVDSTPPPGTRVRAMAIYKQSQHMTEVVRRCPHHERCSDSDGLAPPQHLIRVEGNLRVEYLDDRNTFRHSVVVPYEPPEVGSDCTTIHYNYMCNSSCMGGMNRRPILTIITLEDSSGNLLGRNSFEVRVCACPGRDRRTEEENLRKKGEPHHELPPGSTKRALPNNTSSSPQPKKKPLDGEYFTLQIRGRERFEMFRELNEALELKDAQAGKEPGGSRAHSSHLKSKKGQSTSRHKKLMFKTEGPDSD
Outline: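 NCI-H358 cells pre-induced 24 h with 10 ng/ml doxycycline for eGFP-delta133p53alpha, plated dox-free and exposed 24 h at 37C to titrated compounds. Fixed, Hoechst-stained; gated GFP peak intensity by laser scanning cytometry, normalized to DMSO (0%) and 57.5 uM 5-azacytidine (100%).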
Potency is read from the fitted curve at half-maximal effect.

SMILES | Potency | activation
CCOc1cc(CNC2CCCC2)cc(Cl)c1OCc1ccc(Cl)cc1 | 21.3 µM (active) | 
CC1=CC(=O)[C@H]2C(C)(C)CCC[C@]2(C)[C@@]1(O)CO |  | -29%
O=C(/C=C/c1ccc(O)cc1)OCC1OC(O)C(OC2OC(CO)C(O)C(O)C2O)C(O)C1O (centres undefined) |  | -13%
C/C(=C\CO)CC/C=C(\C)C(=O)O[C@@H]1O[C@H](CO)[C@@H](O)[C@H](O)[C@H]1O |  | -19.6%
O=C(OCC(O)CO[C@@H]1O[C@H](C(=O)O)[C@@H](O)[C@H](O)[C@H]1O)c1ccccc1 (some centres undefined) |  | -13%
CNC(=O)c1ccccc1Sc1ccc2c(/C=C/c3ccccn3)n[nH]c2c1 |  | -18.6% and -9.82%
CC(C)(O)c1ccc2c(c1)C(=O)C[C@H]1[C@](C)(C(=O)O)CCC[C@]21C |  | -1.53%
CC(C)CC1NC(=O)C(C(C)c2ccccc2)NC(=O)C(C(C)C)NC(=O)C(C)NC(=O)CCCNC(=O)C(Cc2c[nH]c3ccccc23)NC(=O)C(C)NC1=O (stereo not drawn) (cyclo([GABA]AV[ξPhe(βξ-Me)]LAW); configuration not given here) |  | 8.4%
COc1cc(O[C@@H]2O[C@H](CO)[C@@H](O)[C@H](O)[C@H]2O)c(CCC(=O)OC[C@H]2O[C@@H](Oc3cc(OC)c(C4OC(=O)C(C)(O)C4O)cc3CCC(=O)O)[C@H](O)[C@@H](O)[C@@H]2O)cc1C1OC(=O)C(C)(O)C1O (some centres undefined) |  | -6.11%
C[C@@H](Oc1cc(-n2cnc3ccc(OC4CCN(C)CC4)cc32)sc1C(N)=O)c1ccccc1C(F)(F)F | 4.78 µM (active) | 
CCc1nn(CCO)c(CC)c1Oc1cc(C#N)cc(C#N)c1 |  | 11.9%
C=C[C@@]12COC(=O)C(=C)[C@@H]1[C@@H](O)[C@H](C(=C)C(=O)OC)[C@@H](O)C2 |  | -7.63%
CC(=O)c1cc(C(=O)N[C@@H](C)Cn2ccc(-c3ccc(C#N)c(Cl)c3)n2)[nH]n1 |  | 18.3%
O=C(OC1C=C(CO)C2C(OC3OC(CO)C(O)C(O)C3O)OC=CC12)c1ccc(O)cc1 (centres undefined) |  | -16%
CC(C)C1NC(=O)CNC(=O)C2CCCN2C(=O)C(Cc2c[nH]c3ccccc23)NC(=O)CNC(=O)C(Cc2ccc(O)cc2)NC(=O)CNC1=O (centres undefined) (cyclo(GVGYGWP); configuration not given here) |  | -6.25%
CCOC(=O)CCNc1cc(N2CCc3ccccc3CC2)nc(-c2cccnc2)n1 |  | 7%
O=C1c2c(O[C@@H]3O[C@H](CO)[C@@H](O)[C@H](O)[C@H]3O)cc(O)cc2OC1(O)Cc1ccc(O)cc1 (some centres undefined) | 10.4 µM (active) | 
C/C(=C\C1CCC(C)C2CCC3(C)OC123)C(=O)O (centres undefined) |  | 8.04%
CC1(C)[C@@H](O)CC[C@]2(C)[C@H]3CC=C4[C@@H]5C[C@](C)(C(=O)O)CC[C@]5(C)CC[C@@]4(C)[C@]3(C)CC[C@@H]12 |  | 7%
CC(C)(C)[C@H](NC(=O)c1ccc(N)c(Cl)c1)C(=O)N1CCC[C@H]1C(=O)N[C@H](C#N)CC(=O)O |  | -7%
C/C=C(\C)C(=O)O[C@@H]1CC2[C@@H](CC=C3C[C@@H](O[C@H]4C[C@H](OC)[C@H](O[C@H]5C[C@H](OC)[C@H](O[C@H]6C[C@H](OC)[C@H](O[C@H]7C[C@@H](OC)[C@H](O[C@@H]8O[C@H](CO)[C@@H](O)[C@H](O)[C@H]8O)[C@@H](C)O7)[C@@H](C)O6)[C@@H](C)O5)[C@@H](C)O4)CC[C@@]32C)[C@@]2(O)CC[C@H](C(C)=O)[C@@]12C (some centres undefined) |  | -9.92%
CC(=O)O[C@H]1[C@H](O[C@H]2CC[C@]34C[C@]35CC[C@]3(C)[C@@H]([C@@]6(C)CC[C@@H](C(C)(C)O)O6)[C@@H](O)C[C@@]3(C)[C@@H]5C[C@H](O[C@@H]3O[C@H](CO)[C@@H](O)[C@H](O)[C@H]3O)[C@H]4C2(C)C)OC[C@@H](OC(C)=O)[C@@H]1O |  | -7.67%
COC(=O)C1=CO[C@@H](O[C@@H]2O[C@H](CO)[C@@H](O)[C@H](O)[C@H]2O)/C(=C\CO)[C@@H]1CC(=O)OCCc1ccc(O)cc1 |  | -20.6%
CC(C)Oc1ccc(-c2nc(-c3cccc4c3CCC4NCCC(=O)O)no2)cc1C#N (centres undefined) |  | 0%
